Mtb BioA inh – blocks M. tuberculosis BioA enzyme activity; inhibition, % at 9.99 µM; 360,000 tested, 0.096% active; purified M. tuberculosis BioA enzyme, plate reader; in the data active = inhibition above about 40%
Mtb FBA inh – inhibits M. tuberculosis FBA enzyme. P9WQA3. purified M. tuberculosis FBA, fluorescence read-out. inhibition, % at 1 µM. 360,000 tested, 2.3% active. AID 588726;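 also: 0% = vehicle and 100% = reference inhibitor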
FadD28 binding – blocks FadD28 binding to the bisubstrate probe. 360,000 tested, 0.22% active. fluorescence polarization. AID 588549. inhibition, % at 12.5 µM; in the data active = inhibition above about 8.5%, passing the limit was not always enough
Rv3671c protease – inhibits the M. tuberculosis serine protease Rv3671c. P9WHR9. inhibition, % at 5.96 µM. 320,000 tested, 0.048% active. AID 2606; in the data active = inhibition above about 38%;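 also: extracellular domain of Rv3671c used as enzyme; 0% = enzyme with DMSO and 100% = no enzyme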
Target sequence (P9WHR9 whole entry, looked up, the tested form may be a part): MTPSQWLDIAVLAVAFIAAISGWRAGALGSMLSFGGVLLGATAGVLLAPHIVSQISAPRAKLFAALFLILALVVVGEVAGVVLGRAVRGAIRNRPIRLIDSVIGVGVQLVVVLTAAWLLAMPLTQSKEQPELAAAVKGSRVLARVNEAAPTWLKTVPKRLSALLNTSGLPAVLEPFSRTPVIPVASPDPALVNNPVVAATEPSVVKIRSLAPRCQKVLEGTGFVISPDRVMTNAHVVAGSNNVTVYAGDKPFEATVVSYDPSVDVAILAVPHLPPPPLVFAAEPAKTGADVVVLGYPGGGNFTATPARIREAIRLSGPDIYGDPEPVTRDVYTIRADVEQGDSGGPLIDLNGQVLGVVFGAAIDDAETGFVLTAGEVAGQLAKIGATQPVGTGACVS
GDH-TPI counter-1 – counter-screen for M. tuberculosis FBA inhibitors: GDH-TPI coupled enzymes; AID 588335; inhibition, % at 4.8 µM; 360,000 tested, 1.2% active; GDH-TPI coupled enzyme counterscreen, NADH absorbance; in the data active = inhibition above about 30%;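 also: 0% = DMSO wells and 100% = wells lacking the enzyme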
Mtb FBA confirm – Mtb FBA inhibition, confirmed; shares compounds with Mtb FBA inh; purified M. tuberculosis FBA, fluorescence read-out; inhibition, % at 1 µM; 5,600 tested, 78% active;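 also: 0% = vehicle wells and 100% = reference inhibitor wells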
GDH-TPI counter-2 – inhibits GDH-TPI coupling enzymes, flagging Mtb FBA hits | 5,600 tested, 81% active | inhibition, % at 1 µM | shares compounds with Mtb FBA inh | GDH-TPI coupled enzyme counterscreen, fluorescence; in the data active = inhibition above about 10%
GDH-TPI DR – inhibits GDH-TPI coupling enzymes in dose response | shares compounds with Mtb FBA inh | GDH-TPI coupled enzyme assay, fluorescence, artifact counterscreen | IC50, µM | 170 tested, 79% active | AID 652145; call rule not given here
* marks the source's active call; other numbers are inactive results; / = not tested or not shown; + = active, no number. Most compounds without a hit are left out; they make up all but 3% or so of the library. Rule as the data show it, unless noted: active = inhibition above about 27%; inactive = the rest.

SMILES	Mtb BioA inh	Mtb FBA inh	FadD28 binding	Rv3671c protease	GDH-TPI counter-1	Mtb FBA confirm	GDH-TPI counter-2	others
COc1ccc2oc(-c3ccccc3)cc(=O)c2c1	-1	79*	-3	/	12	134*	100*
COc1ccc(C2C(C#N)=C(N)Oc3c2c(C)nn3-c2ccccc2)cc1Cn1nc(C)c([N+](=O)[O-])c1C (stereo unspecified)	9	0	2	10	20	/	/
C=CCn1c(=O)c(C(=O)Nc2ccccc2O)c(O)c2ccccc21	-4	29*	0	6	18	26	24*
COc1ccc(OC)c(/C=C/C(=O)N(C)CC(=O)Nc2ccc(C)cc2)c1	1	23	0	-7	25	/	/
COc1ccccc1CNC(=O)C[C@@H]1C[C@@H]2c3cc(NC(=O)c4cccnc4)ccc3O[C@@H]2[C@H](CO)O1	7	/	/	/	/	/	/
CCN1CC2(COC(=O)c3ccccc3N)CCC(OC)C34C5CC6C(OC)CC(O)(C5C6OC)C(O)(C(OC)C23)C14 (stereo unspecified)	-2	36*	1	-3	2	-3	-6
O=C(O)C1CSC(c2ccc3c(c2)OCO3)N1 (stereo unspecified)	0	42*	-3	-4	0	-6	-4
Cc1ccc(C2Nc3ccccc3-c3nc4ccccc4n32)o1 (stereo unspecified)	-2	82*	-7	-20	1	119*	95*
Cc1ccc(S(=O)(=O)N2CN(Cc3ccco3)c3nc4ccccc4nc32)cc1	0	11	-3	-6	13	/	/
COc1cccc(-c2cn(CC[C@@H]3CC[C@H](NC(=O)CC4CC4)[C@H](CO)O3)nn2)c1	3	/	/	/	/	/	/
COCCNC(=O)c1ccc(-c2cn[nH]c2)c2ccoc12	2	57*	-1	/	12	43*	37*
[N-]=[N+]=NCc1cn2cccnc2n1	/	63*	-2	3	5	79*	63*
c1ccc(-c2nc3ccccc3[nH]2)cc1	-1	11	-4	7	4	/	/
O=C(NCCN1CCOCC1)c1c(O)nc2ccccn2c1=O	-2	12	-1	-2	22	/	/
CN(C)C(=O)C[C@H]1C[C@@H]2c3cc(NC(=O)c4ccc5c(c4)OCO5)ccc3O[C@@H]2[C@@H](CO)O1	5	/	/	/	/	/	/
CC(C)N=Cc1c(O)[nH]c2ccccc12	0	-2	-4	1	16	/	/
COc1ccc(OCCn2cc(/C=N/NC(=O)c3ccncc3)c3ccccc32)cc1	/	2	-4	3	9	/	/
Cc1ccc2nc(-c3ccc(NC(=O)CCN4C(=O)c5ccccc5C4=O)cc3)sc2c1	-1	97*	-1	2	10	162*	122*
Cc1ccc(C(C(=O)NCC2CCCO2)N(C(=O)c2snc(C(N)=O)c2N)c2ccccc2F)o1 (stereo unspecified)	0	33*	-2	-4	9	59*	39*
Cc1cc(=O)oc2ccc(OC(C)C(=O)O)cc12 (stereo unspecified)	-1	15	-2	-3	-1	/	/
CCN(CCCNC(=O)c1cc2c(-c3cccc(OC)c3)nn(C)c2s1)Cc1ccccc1	-1	53*	-8	-13	5	39*	43*
Cc1[nH][nH]c(=O)c1C(c1cc(Br)ccc1O)c1c(C)[nH][nH]c1=O	1	1	-3	-21	1	/	/
Cc1ccc(COC(=O)c2nn(-c3ccccc3)nc2N)cc1	/	86*	-2	-15	1	3	-4
COCC#Cc1ccc2c(c1)O[C@H](CN(C)Cc1ccccn1)[C@@H](C)CN([C@H](C)CO)S2(=O)=O	2	/	/	/	/	/	/
COc1ccc(S(=O)(=O)Nc2ccc3c(c2)CC(=O)N([C@H](C)CO)C[C@H](C)[C@@H](CN(C)S(C)(=O)=O)O3)cc1	2	/	/	/	/	/	/
SMILES	Mtb BioA inh	Mtb FBA inh	FadD28 binding	Rv3671c protease	GDH-TPI counter-1	Mtb FBA confirm	GDH-TPI counter-2	others
CCn1c2ccccc2c2cc(/C=N/n3c(C)nnc3C)ccc21	3	40*	-2	-3	26	62*	48*
COc1ccc2oc(=N)c(-c3nnc4n3CCCCC4)cc2c1	-2	32*	-4	1	5	17	9	GDH-TPI DR=>10
COC(=O)C[C@@H]1C[C@@H]2c3cc(NC(=O)Nc4ccccc4)ccc3O[C@@H]2[C@H](CO)O1	-1	/	/	/	/	/	/
O=C(NCCCCO)c1ccc2c3c(cccc13)CC2	/	64*	-2	4	7	-2	-3
Cc1ccc(C(c2nc3ccccc3[nH]2)n2c(-c3ccccc3)nc3ccccc32)cc1 (stereo unspecified)	-2	28*	-4	/	/	8	-1
Cc1ccc(-c2cc3nc(-c4ccccc4)cc(NCCCO)n3n2)cc1	-2	83*	-3	/	12	72*	54*
Cc1cc(OCC(=O)NCC(O)c2ccccc2)c2c3c(c(=O)oc2c1)CCC3 (stereo unspecified)	6	14	-3	6	2	/	/
COc1ccc(-c2nnc(-c3ccccc3)o2)cc1OC	6	31*	-2	-2	1	149*	107*
CN1C(=O)c2cc(NC(=O)C3CCCCC3)ccc2OC[C@H]2O[C@@H](CC(=O)NCCc3ccncc3)CC[C@@H]21	-3	/	/	/	/	/	/
COc1ccc(-c2oc(=O)n(C)c2-c2ccc(OC)cc2)cc1	/	11	-3	-12	2	/	/
O=c1oc(CCCO)cc2ccc(C#Cc3cccnc3)cc12	12	53*	-4	-6	17	45*	37*
C[C@@H]1CN([C@H](C)CO)C(=O)c2cc(NC(=O)Nc3ccc(C(F)(F)F)cc3)ccc2O[C@@H]1CN(C)S(=O)(=O)c1cccs1	-3	/	/	/	/	/	/
C[C@@H]1CN([C@H](C)CO)C(=O)c2cccc(NC(=O)C3CCOCC3)c2O[C@@H]1CN(C)C(=O)Nc1ccc(F)cc1	1	/	/	/	/	/	/
Cn1c(N)nc2ccccc2c1=O	-1	28*	-1	-4	-1	34*	22*
Cc1oc2c(CN3CCOCC3)c(O)ccc2c(=O)c1-c1ccc(Cl)cc1	23	65*	-2	0	28	37*	22*

Screening data from PubChem BioAssay.
